# In PubChem BioAssay (EPA / NIEHS):
# Records with an inconclusive call do not appear. The source made the active and inactive calls. How the source made its calls: active means hit-call score of the fitted dose curve at least 0.9, where 1 is the maximum; inconclusive means response in the unintended direction; inactive means score below 0.9.
# Assays:
# [1] = target: rat Glutamate, AMPA Site (AMPA), Gria1 (gene 50592) (UniProt P19490); test: NVS_LGIC_rAMPA: NovaScreen (NVS) Ligand-Gated Ion Channel Assay for rat Glutamate, AMPA Site (AMPA) (AID 2283324)
# Method in brief: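 Rat forebrain membranes; radioligand binding read 1 h after dosing by filtration and scintillation counting. Duplicate single-point screen at 25 uM, then concentration-response to 50 uM for threshold hits (e.g. 30% inhibition); loss of signal vs DMSO.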
# [2] = target: bovine Gamma-Aminobutyric Acid Type A Receptor BDZ, alpha 5 site (GABARa5), GABRA5 (gene 523515) (UniProt Q08E50); test: NVS_LGIC_bGABARa5: NovaScreen (NVS) Ligand-Gated Ion Channel Assay for bovine Gamma-Aminobutyric Acid Type A Receptor BDZ, alpha 5 site (GABARa5) (AID 2283323)
# Method in brief: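 Radioligand competitive displacement binding on bovine hippocampal membranes, read 1 hr after dosing by filter-based scintillation counting. Primary screen at 25 uM in duplicate; actives (e.g. ≥30% inhibition) then run in concentration-response up to 50 uM.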
# [3] = target: rat Opioid Receptor, Non-selective Binding, Oprm1 (gene 25601) (UniProt P33535); test: NVS_GPCR_rOpiate_NonSelective: NovaScreen (NVS) G Protein-Coupled Receptor Assay for rat Opioid Receptor, Non-selective Binding (AID 2283318)
# Method in brief: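 Rat forebrain membranes, cell-free radioligand binding with filter-based scintillation counting, read 1.5 h after dosing. Primary screen in duplicate at 25 uM; actives retested in concentration series. Loss of signal versus DMSO baseline scored.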
# [4] = target: rat Neonicotinoid receptor (NNR), Chrna7 (gene 25302) (UniProt Q05941); test: NVS_LGIC_rNNR_BungSens: NovaScreen (NVS) Ligand-Gated Ion Channel Assay for rat Neonicotinoid receptor (NNR) (AID 2283315)
# Method in brief: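 Radioligand displacement binding on rat cortical membranes, 2.5 h incubation, filtration and scintillation counting. Loss of specific binding fitted relative to DMSO.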
# [5] = NVS_IC_rCaDHPRCh_L: NovaScreen (NVS) Ion Channel Assay for rat Calcium Channel, Type L, Dihydropyridine Site (CaDHPRCh_L) (AID 2283320)
# Method in brief: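 Radioligand binding to dihydropyridine site on rat cortical membranes, filter-based scintillation counting, 1 h after dosing. Screened in duplicate at 25 uM; actives rerun in concentration-response up to 50 uM. Loss of signal versus DMSO baseline.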
# [6] = target: Sodium channel protein type 1 subunit alpha (Rattus norvegicus) (UniProt P04774); test: NVS_IC_rNaCh_site2: NovaScreen (NVS) Ion Channel Assay for rat Sodium Channel, Site 2 (NaCh) (AID 2283322);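 further: hit means loss of radioligand binding signal relative to DMSO so AC50 marks displacement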
# Method in brief: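 Membranes: rat forebrain. Format: competitive radioligand displacement, filter separation, scintillation readout, 1 h exposure. Primary screen in duplicate at 25 uM; actives retested in concentration series.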
# [7] = target: human Serotonin, 5-Hydroxytryptamine Receptor 3 (5HT3), HTR3A (gene 3359) (UniProt P46098); test: NVS_LGIC_h5HT3: NovaScreen (NVS) Ligand-Gated Ion Channel Assay for human Serotonin, 5-Hydroxytryptamine Receptor 3 (5HT3) (AID 2283325)
# Method in brief: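 Radioligand displacement binding to human 5-HT3 from HEK293 membranes, read by filter-based scintillation counting after 1 h. Screen at 25 uM in duplicate; chemicals passing threshold were retested in concentration-response up to 50 uM.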
# [8] = target: rat Vasopressin 1 Receptor (V1), Avpr1a (gene 25107) (UniProt P30560); test: NVS_GPCR_rV1: NovaScreen (NVS) G Protein-Coupled Receptor Assay for rat Vasopressin 1 Receptor (V1) (AID 2283316)
# Method in brief: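 Radioligand binding on rat liver membranes, 1.5 h incubation, filter-based scintillation counting. Single 25 uM screen in duplicate; chemicals meeting threshold (e.g. 30% inhibition) run in concentration-response up to 50 uM.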
# [9] = target: rat Gamma-Aminobutyric Acid Type A Receptor, Non-Selective (GABAR-NonSelective), Gabra1 (gene 29705) (UniProt P62813); test: NVS_LGIC_rGABAR_NonSelective: NovaScreen (NVS) Ligand-Gated Ion Channel Assay for rat Gamma-Aminobutyric Acid Type A Receptor, Non-Selective (GABAR-NonSelective) (AID 2283326)
# Method in brief: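 Radioligand displacement on rat whole-brain extract, 1 h, filter scintillation readout; signal loss fitted versus DMSO. Primary screen in duplicate at 25 uM; hits (e.g. ≥30% inhibition) retested in concentration-response up to 50 uM.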
# NCBI gene 24521 = test: NVS_IC_rKATPCh: NovaScreen (NVS) Ion Channel Assay for rat Potassium Channel, ATP-Sensitive (KATPCh) (AID 2283319)
# Method in brief: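 Rat cortical membranes; radioligand binding at ATP-sensitive K channel site, filter-based scintillation counting 2 h after dosing. Single-point duplicate screen at 25 uM, hits rerun in concentration-response up to 50 uM; loss of signal versus DMSO.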
# Sequence of rat Neonicotinoid receptor (NNR), Chrna7 (gene 25302) (Q05941 whole entry, looked up): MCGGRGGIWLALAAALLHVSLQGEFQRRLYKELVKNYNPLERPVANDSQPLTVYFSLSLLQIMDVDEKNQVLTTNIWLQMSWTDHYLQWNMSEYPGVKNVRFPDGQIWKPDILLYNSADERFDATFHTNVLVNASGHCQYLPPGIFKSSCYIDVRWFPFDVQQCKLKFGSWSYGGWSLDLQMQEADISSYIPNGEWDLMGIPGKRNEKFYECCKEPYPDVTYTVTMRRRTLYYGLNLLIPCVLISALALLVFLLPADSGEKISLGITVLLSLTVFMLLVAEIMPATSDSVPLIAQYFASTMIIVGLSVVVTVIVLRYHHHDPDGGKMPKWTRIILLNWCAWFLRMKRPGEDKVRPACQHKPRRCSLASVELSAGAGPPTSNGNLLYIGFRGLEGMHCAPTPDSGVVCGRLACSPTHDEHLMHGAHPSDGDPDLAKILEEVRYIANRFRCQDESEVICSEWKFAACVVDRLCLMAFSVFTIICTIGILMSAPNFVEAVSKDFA
# Sequence of human Serotonin, 5-Hydroxytryptamine Receptor 3 (5HT3), HTR3A (gene 3359) (P46098 whole entry, looked up): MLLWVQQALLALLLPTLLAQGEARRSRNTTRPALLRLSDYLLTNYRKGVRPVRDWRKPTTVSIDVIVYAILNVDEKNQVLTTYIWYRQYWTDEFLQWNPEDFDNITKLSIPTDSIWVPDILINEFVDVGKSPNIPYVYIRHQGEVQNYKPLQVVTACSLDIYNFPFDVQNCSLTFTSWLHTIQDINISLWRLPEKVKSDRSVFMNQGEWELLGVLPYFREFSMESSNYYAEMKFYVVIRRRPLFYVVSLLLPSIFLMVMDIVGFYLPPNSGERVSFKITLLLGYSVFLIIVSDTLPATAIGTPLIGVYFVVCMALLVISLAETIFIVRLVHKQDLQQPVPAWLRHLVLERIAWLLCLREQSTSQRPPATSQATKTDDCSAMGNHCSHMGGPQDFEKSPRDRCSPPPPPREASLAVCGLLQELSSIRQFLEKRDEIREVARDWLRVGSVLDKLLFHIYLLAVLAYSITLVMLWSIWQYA
# Sequence of rat Glutamate, AMPA Site (AMPA), Gria1 (gene 50592) (P19490 whole entry, looked up): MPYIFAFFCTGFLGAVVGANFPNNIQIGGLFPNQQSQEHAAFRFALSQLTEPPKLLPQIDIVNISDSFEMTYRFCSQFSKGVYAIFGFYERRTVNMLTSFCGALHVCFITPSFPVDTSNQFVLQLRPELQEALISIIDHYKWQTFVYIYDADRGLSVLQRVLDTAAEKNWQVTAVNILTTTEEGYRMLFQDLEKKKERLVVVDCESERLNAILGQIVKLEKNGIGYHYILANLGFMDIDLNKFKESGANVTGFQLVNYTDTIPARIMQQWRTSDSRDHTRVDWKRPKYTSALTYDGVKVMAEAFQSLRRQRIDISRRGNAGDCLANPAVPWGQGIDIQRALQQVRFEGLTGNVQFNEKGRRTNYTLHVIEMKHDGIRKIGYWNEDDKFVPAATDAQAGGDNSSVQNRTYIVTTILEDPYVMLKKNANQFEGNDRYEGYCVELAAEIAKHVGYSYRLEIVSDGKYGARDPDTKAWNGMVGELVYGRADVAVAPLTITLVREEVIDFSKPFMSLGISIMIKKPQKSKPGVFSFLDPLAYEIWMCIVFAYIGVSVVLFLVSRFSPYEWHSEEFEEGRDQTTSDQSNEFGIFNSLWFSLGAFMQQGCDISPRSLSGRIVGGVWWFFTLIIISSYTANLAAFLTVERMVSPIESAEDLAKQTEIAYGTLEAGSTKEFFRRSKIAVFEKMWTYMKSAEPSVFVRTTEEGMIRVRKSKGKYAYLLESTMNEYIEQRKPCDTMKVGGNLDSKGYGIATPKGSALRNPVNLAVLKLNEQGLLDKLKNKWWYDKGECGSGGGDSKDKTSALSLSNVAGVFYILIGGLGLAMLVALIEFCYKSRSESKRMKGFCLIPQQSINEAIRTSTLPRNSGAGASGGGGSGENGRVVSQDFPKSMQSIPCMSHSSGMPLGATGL
# Sequence of bovine Gamma-Aminobutyric Acid Type A Receptor BDZ, alpha 5 site (GABARa5), GABRA5 (gene 523515) (Q08E50 whole entry, looked up): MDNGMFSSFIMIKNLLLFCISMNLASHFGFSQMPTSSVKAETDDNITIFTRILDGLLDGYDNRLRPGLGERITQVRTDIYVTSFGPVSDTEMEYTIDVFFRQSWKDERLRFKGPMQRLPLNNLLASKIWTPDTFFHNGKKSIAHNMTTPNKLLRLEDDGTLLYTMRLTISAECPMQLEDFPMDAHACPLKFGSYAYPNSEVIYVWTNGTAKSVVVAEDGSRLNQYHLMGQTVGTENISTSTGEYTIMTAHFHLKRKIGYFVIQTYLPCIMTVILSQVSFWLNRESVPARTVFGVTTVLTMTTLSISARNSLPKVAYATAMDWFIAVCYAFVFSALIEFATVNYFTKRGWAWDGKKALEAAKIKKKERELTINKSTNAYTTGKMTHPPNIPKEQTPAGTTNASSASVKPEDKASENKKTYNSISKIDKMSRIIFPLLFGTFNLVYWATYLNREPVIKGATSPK
# Sequence of rat Gamma-Aminobutyric Acid Type A Receptor, Non-Selective (GABAR-NonSelective), Gabra1 (gene 29705) (P62813 whole entry, looked up): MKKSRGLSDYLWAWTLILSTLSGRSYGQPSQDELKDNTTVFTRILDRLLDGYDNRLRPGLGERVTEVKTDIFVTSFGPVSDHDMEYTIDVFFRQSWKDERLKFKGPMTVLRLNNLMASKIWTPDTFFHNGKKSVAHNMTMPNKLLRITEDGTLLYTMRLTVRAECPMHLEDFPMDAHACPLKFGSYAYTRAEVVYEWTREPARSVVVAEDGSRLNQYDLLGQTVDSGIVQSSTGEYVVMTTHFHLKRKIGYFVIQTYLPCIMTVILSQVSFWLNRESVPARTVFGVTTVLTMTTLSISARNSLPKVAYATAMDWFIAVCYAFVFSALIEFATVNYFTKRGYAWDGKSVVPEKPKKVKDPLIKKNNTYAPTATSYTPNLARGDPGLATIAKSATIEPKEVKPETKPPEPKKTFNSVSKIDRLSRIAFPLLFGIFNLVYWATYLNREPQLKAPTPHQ
# Sequence of rat Opioid Receptor, Non-selective Binding, Oprm1 (gene 25601) (P33535 whole entry, looked up): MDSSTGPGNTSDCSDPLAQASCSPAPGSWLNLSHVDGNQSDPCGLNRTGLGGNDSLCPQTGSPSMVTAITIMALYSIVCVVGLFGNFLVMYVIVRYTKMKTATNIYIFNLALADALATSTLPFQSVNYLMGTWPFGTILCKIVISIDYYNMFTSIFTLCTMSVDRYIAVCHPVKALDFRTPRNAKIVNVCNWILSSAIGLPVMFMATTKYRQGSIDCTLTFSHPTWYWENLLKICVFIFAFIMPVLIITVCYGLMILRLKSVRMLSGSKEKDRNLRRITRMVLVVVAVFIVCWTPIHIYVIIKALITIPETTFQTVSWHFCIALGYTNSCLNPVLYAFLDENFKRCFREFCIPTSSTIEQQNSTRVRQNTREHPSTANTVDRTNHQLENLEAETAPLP
# Sequence of rat Vasopressin 1 Receptor (V1), Avpr1a (gene 25107) (P30560 whole entry, looked up): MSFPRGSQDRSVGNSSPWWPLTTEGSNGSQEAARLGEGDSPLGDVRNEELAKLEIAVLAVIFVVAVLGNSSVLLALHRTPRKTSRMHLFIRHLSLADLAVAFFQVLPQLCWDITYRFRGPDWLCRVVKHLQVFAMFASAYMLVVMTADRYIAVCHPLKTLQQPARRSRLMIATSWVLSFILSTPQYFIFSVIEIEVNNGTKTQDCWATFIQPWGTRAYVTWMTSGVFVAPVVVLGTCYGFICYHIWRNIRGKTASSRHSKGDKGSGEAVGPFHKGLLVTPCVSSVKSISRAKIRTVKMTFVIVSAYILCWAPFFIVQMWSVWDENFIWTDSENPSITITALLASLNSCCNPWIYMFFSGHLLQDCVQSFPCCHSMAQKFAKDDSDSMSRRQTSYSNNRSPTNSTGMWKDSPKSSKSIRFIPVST
smiles,measurement,setting,value
CCc1cccc(CC)c1N,outcome,[1],inactive
CCCOc1ccc(S(=O)(=O)N2CCN(CC)CC2)cc1-c1nc2c(CC)n(Cc3ccccn3)nc2c(=O)[nH]1,outcome,[2],inactive
Cc1ncc([C@@H](CCCCCCc2ccc3c(n2)NCCC3)CC(=O)O)cn1,AC50,[3],25 µM (active)
c1ccc(C(O[C@@H]2CCCN(CCc3ccc4c(c3)OCO4)C2)c2ccccc2)cc1,outcome,[4],inactive
same,AC50,[3],2.71 µM (active)
same,AC50,[5],6.43 µM (active)
same,AC50,[6],0.832 µM (active)
same,outcome,[2],inactive
COc1cc(C(C)C)c2c(c1)S(=O)(=O)N(COc1cc(=O)n3cccc(OCCN4CCCCC4)c3n1)C2=O,outcome,[4],inactive
same,AC50,[6],4.01 µM (active)
O=C1CN(N=Cc2ccc([N+](=O)[O-])o2)C(=O)N1,outcome,[1],inactive
same,outcome,[7],inactive
CCCCCCCCCC,outcome,[4],inactive
same,AC50,[8],25 µM (active)
same,outcome,[6],inactive
same,outcome,[1],inactive
Cc1nccn1-c1ccc(Sc2cccc(C3(C(N)=O)CCOCC3)c2)cc1,outcome,[3],inactive
same,AC50,[6],17.7 µM (active)
COCc1nnc(-c2ccc[n+]([O-])c2)n1-c1c(Cl)c(Cl)cc2[nH]c(=O)c(=O)[nH]c12,AC50,[1],12.6 µM (active)
O=c1[nH]cnc2c1ncn2[C@H]1CC[C@@H](CO)O1,outcome,[7],inactive
NC(=O)N1c2ccccc2C=Cc2ccccc21,outcome,[6],inactive
same,AC50,[9],4.66 µM (active)
CCn1nc(C)c2c1C(=O)NCC(c1ccc(O)cc1)=N2,outcome,[3],inactive
same,outcome,NCBI gene 24521,inactive
same,outcome,[5],inactive
same,outcome,[6],inactive
same,outcome,[7],inactive
C=CCc1cc(S(=O)(=O)c2ccc(O)c(CC=C)c2)ccc1O,AC50,[3],13.1 µM (active)
same,AC50,[5],8.51 µM (active)
same,AC50,[6],22.5 µM (active)
Cc1ccc(S(=O)(=O)NC(=O)NN2CCCCCC2)cc1,AC50,NCBI gene 24521,3.58 µM (active)
CCCCCCCCCCCCCCCCOS(=O)(=O)O,AC50,[7],17.3 µM (active)
CCCC(CCC)C(=O)O,outcome,[9],inactive
O=C(O)c1cccc(C(=O)O)c1,outcome,NCBI gene 24521,inactive
c1ccc2c(c1)-c1cccc3c1c-2cc1ccccc13,outcome,[7],inactive
OCCOCCOCCO,outcome,[1],inactive
OC(CCl)CCl,AC50,[9],4.96 µM (active)
CCN(CC)C(=S)SSC(=S)N(CC)CC,AC50,[8],15.6 µM (active)
same,outcome,[1],inactive
same,outcome,[7],inactive
O=C(O)[C@H](O)[C@@H](O)C(=O)O,outcome,NCBI gene 24521,inactive
CCOc1ccc2[nH]cc(C(=O)NCc3ccccc3)c(=O)c2n1,AC50,[2],0.0253 µM (active)
same,outcome,[9],inactive
